# Source: PubChem BioAssay
# Shown is part of a subset that was picked to be rich in hits.
# Cycloheximide cs: affects cycloheximide protein synthesis inhibition readout, counter-screen; 300,000 tested, 12% active; max response, %; cell reporter, cycloheximide protein synthesis inhibition counterscreen; in the data active means max response mostly above about 13%, no sharp cut-off; inactive means mostly below about 14%; further: read at 38.3 µM for the half of the compounds with a filed dose; 0% is about no effect
# Shiga toxin inh: inhibitors of Shiga toxin in Vero cells; AID 2315; Vero cells, Shiga toxin protein synthesis inhibition reporter; 290,000 tested, 9.2% active; inhibition, % at 38.7 µM; in the data active means inhibition mostly above about 28%, no sharp cut-off; inactive means mostly below about 43%; further: 0% is about no effect
# SARS PLpro yeast: inhibitors of SARS-CoV papain-like protease in yeast | S. cerevisiae expressing SARS-CoV PLpro, growth rescue | Potency, µM (top dose mostly 32.9 µM), inactives show at the top dose activity, positive = growth rescue, most hits filed as activators | 330,000 tested, 0.19% active; calls by dose curve; further: potency means the concentration at half of the fitted maximal effect; 0% is about no effect; nearly all actives have a fitted effect of over 55% in size
# AmpC no deterg: blocks E. coli AmpC beta-lactamase in detergent-free assay; Potency, µM (titrated, usually from 57.1 µM), for inactives: at the top dose activity change, negative = inhibition, usual class: inhibitors; AmpC nitrocefin hydrolysis, absorbance 480 nm, 0.0001% Triton; P00811; 330,000 tested, 0.52% active;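 further: potency means the concentration at half of the fitted maximal effect; plate controls were no compound for no effect and no enzyme for full effect; nearly all actives have a fitted effect of over 20% in size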
# Target sequence (P00811 whole entry, looked up): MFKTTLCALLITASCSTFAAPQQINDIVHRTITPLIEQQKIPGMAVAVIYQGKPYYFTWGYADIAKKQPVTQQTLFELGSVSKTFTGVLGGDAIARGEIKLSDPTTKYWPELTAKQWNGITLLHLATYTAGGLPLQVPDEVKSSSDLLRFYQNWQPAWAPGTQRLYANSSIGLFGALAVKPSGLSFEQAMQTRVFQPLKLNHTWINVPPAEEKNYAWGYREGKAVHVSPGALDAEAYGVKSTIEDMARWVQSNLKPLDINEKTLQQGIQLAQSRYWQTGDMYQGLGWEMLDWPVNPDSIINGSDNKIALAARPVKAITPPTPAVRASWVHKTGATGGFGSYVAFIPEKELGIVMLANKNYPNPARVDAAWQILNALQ
#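 AmpC (5.3 nM in the dispensed reagent) in 20 mM phosphate pH 7.0 with 0.01% (detergent screen) or 0.0001% Triton X-100 was preincubated with compounds for 15 min at room temperature. Nitrocefin was then added from an 800 uM solution, and hydrolysis was followed at 480 nm.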
# AmpC inh detg: inhibitors of E. coli AmpC beta-lactamase with detergent | AmpC hydrolysis of nitrocefin, absorbance 480 nm, 0.01% Triton | AID 485294 | Potency, µM (highest dose often 114 µM), without a hit: top-dose activity change, negative = inhibition, actives largely listed as inhibitors | 370,000 tested, 0.041% active;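 further: potency means the concentration at half of the fitted maximal effect; 0% = no-compound wells and -100% = no-enzyme wells; nearly all actives have a fitted effect of over 25% in size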
#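 20 mM phosphate pH 7.0 + 0.01% (detergent screen) or 0.0001% Triton X-100; 5.3 nM AmpC reagent; cpd preinc 15 min RT; nitrocefin (800 uM stock) to start; A480 q20 s × 4 min; Activity was normalised to no-enzyme and no-compound control wells.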
# AMA1 RON2 block: inhibitors of Plasmodium falciparum AMA1-RON2 interaction. AID 720542. 360,000 tested, 0.2% active. Potency, µM (series often up to 58.2 µM), for the others: at the highest dose activity change, negative = inhibition, hits mostly inhibitors. AlphaScreen AMA1-biotinylated RON2 peptide binding;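 further: potency means the concentration at half of the fitted maximal effect; 0% = vehicle wells and -100% = peptide control; nearly all actives have a fitted effect of over 45% in size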
#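 AMA1 (3D7) with his tag at 25 nM final met compounds first, then biotinylated RON2 peptide at 25 nM; detection used donor plus acceptor beads, 10 µg/mL apiece, read by AlphaScreen after 30 min at room temperature.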
# * hit, by the source's call; ? = inconclusive; . = not tested or not shown; [ ] = another dose, or the depositor's remark. Unless noted, the call rests on the fitted dose curve; in most records, active means well fitted curve in the direction sought with a large enough effect; inconclusive means small, poorly fitted or top-dose-only effect, or another doubt; inactive means no such curve, though single readings can be large; an effect the other way counts as inactive or inconclusive.
SMILES,Cycloheximide cs,Shiga toxin inh,SARS PLpro yeast,AmpC no deterg,AmpC inh detg,AMA1 RON2 block
CC(C)c1onc(-c2c(Cl)cccc2Cl)c1COc1ccc(/C=C/c2cccc(C(=O)O)c2)c(Cl)c1,35.9*,60.2*,.,.,.,.
COc1cccc(C(=O)N/N=C(\C)CC(=O)Nc2ccc(N(C)C)cc2)c1,40.9*,56.8,0.6%,-2.9%,-3.6%,53.5%
N#Cc1nc(-c2cccs2)oc1NCC1CCCO1 (stereo not given),9.3*,11.2,-6.6%,1.4%,?,0.0%
CC(Cc1ccco1)NC(=O)c1cccc(S(=O)(=O)N(C)C)c1 (stereo not given),30.3*,66.8*,-1.3%,1.4%,3.7%,-2.1%
Cc1ccc(-c2noc(CSc3nnc(C)n3-c3ccc(C)cc3)n2)cc1,.,.,.,.,-8.2%,.
Cc1cc(C(=O)Nc2ccc(C)c(S(=O)(=O)N3CCOCC3)c2)c(C)o1,9.7,16.0,0.2%,-15.8%,-15.8%,-11.8%
COc1cc(/C=N/O)ccc1OCc1ccc(C(=O)O)cc1,54.5*,21.3,-8.4%,-13.2%,5.8%,-11.3%
CCOc1ccc2oc(C(=O)N3CC(C)OC(C)C3)c(C)c2c1 (stereo not given),24.0*,18.4,10.0%,79.2%,0.8%,0.2%
CSc1nc(O)c(/C=C2\C=Nc3ccccc32)[nH]1,62.3*,140.2*,-3.0%,-16.1%,1.7%,0.0%
O=[N+]([O-])c1cccc(Nc2nc(Cl)nc(Cl)n2)c1,3.0,-6.2,0.9%,-27.2%,-8.6%,-4.3%
CC(=O)/C(=C/c1ccc(N(C)C)cc1)C(=O)c1ccccc1,-1.8,-3.6,5.5%,-18.5%,-8.0%,-13.4%
N#Cc1ccc(/C=C/C(=O)c2ccc3c(c2)OCO3)cc1,14.5,32.8,-2.8%,-13.4%,-0.5%,-3.9%
O=C(Nc1cccc(S(=O)(=O)N2CCOCC2)c1)c1ccc(Cl)c([N+](=O)[O-])c1,-4.6,62.1,0.0%,-23.5%[11.4 µM],3.6%,-11.5%
COc1cc(CNc2ccc(N3CCOCC3)cc2)ccc1OCC(=O)NC(C)(C)C,-2.1,15.5,-3.7%,56.3%,?,?
CN(C)/C=N/c1c(C#N)cnn1-c1ccc(C(F)(F)F)cn1,-6.4,-7.4,-5.4%,-29.2%,1.7%,1.0%
Cc1ccc(-c2cn3c(n2)CCCC3)cc1,20.0,48.9,-2.2%,-26.4%,-4.1%,12.2%
O=C(COc1ccc2ccc(=O)oc2c1)N1CCN(c2ccc(F)cc2)CC1,-0.3,-4.6,-5.8%,12.7%,-1.4%,-2.5%
Clc1ccc(/C=C/c2nc3ccccc3[nH]2)cc1,7.5,-11.6,-28.4%,-44.2%,?,8.0%
C/C(Cn1nnc([N+](=O)[O-])n1)=N\NC(=O)c1ccc(Cl)c(Cl)c1,-1.3,-16.8,0.6%,-45.5%,-14.2%,70.4%
Cc1ccc(S(=O)(=O)N2CCN(CCc3ccccc3)CC2)c(C)c1,-2.0,3.9,0.2%,25.4%,-0.1%,?
CC1CCCN(C(=O)Cc2cn(Cc3cccc(Cl)c3)c3ccccc23)C1 (stereo not given),-1.3,-3.7,-19.1%,9.4%,?,-23.2%
O=C(NCCOc1ccccc1)C(=O)NCC1CCCO1 (stereo not given),11.6*,36.9*,-0.1%,5.7%,-2.6%,-0.4%
CSc1ccc(CNCC(O)c2ccccc2)cc1 (stereo not given),22.1*,16.3,0.8%,-9.7%,3.0%,-9.2%
O=C(Nc1ccccc1F)Nc1ccccc1F,34.6*,72.6*,-1.5%,-13.8%,0.2%,-4.5%
COc1ccc(-c2cc(C(=O)NCC3CCCO3)c3cc(C)ccc3n2)cc1 (stereo not given),18.2*,14.0,0.1%,13.7%,-0.9%,39.2%
SMILES,Cycloheximide cs,Shiga toxin inh,SARS PLpro yeast,AmpC no deterg,AmpC inh detg,AMA1 RON2 block
Cc1c(NC(=O)c2ccc3nsnc3c2)cccc1[N+](=O)[O-],1.8,45.0,-10.7%,-40.5%,-14.1%,3.9%
Clc1ccc(Cn2ccnc2)cn1,-3.6,-9.2,-1.7%,-20.0%,2.0%,0.9%
Cc1ccc(Cl)cc1NC(=O)C(NS(=O)(=O)c1ccc2c(c1)CCC(=O)N2)c1ccccc1 (stereo not given),.,.,.,.,-7.4%,.
O=C(NNc1ncnc2c1cnn2-c1cccc(Cl)c1)c1ccco1,8.9,23.5,0.4%,-18.7%,-10.5%,129.5%
O=C(C1=C[C@@H](c2ccccc2)C[C@@H](OCc2ccc(CO)cc2)O1)N1CCN(Cc2ccc3c(c2)OCO3)CC1,-0.9,-3.3,-2.2%,106.2%,-0.8%,-27.0%
O=C(NCc1ccccn1)c1ccco1,4.0,8.2,1.4%,-11.9%,2.9%,95.7%
Cc1nn(C)c(C(=O)NNC(=S)NC2CCCCC2)c1Br,45.2*,60.7*,0.4%,-20.1%,-1.9%,75.6%
COc1ccc(C(=O)C2CCCN(C(=O)c3cccnc3OC)C2)cc1F (stereo not given),8.1,35.8,-0.3%,26.1%,-4.4%,2.0%
CC(C)Oc1ccccc1C1CC(=O)Nc2cc3c(cc21)OCO3 (stereo not given),-1.2,-12.9,1.5%,-30.6%,5.9%,-23.2%
C#CCN1C(=O)S/C(=C/C=C/c2ccc(N(C)C)cc2)C1=O,47.1*,115.6*,15.4%,-33.2%,-1.2%,?
CCn1c(C(C)NC(=O)c2ccc(OC)c(OC)c2)nc2ccccc21 (stereo not given),18.0*,70.3*,-3.3%,19.3%,2.4%,13.7%
CCc1ccccc1Nc1ccc(C(=O)O)cc1N,36.7*,69.2*,?,-18.9%,-2.1%,-7.0%
COc1ccc(/C=C/C(=O)c2ccccc2)cc1Cn1nnc2ccccc21,27.3*,26.8*,12.1%,-20.8%,-14.1%,?
Cc1ccc(NC(=O)Cn2c(=O)c(C(F)(F)F)nc3ccccc32)cc1C,.,.,.,.,5.1%,.
Cc1nn2c(-c3cccc(NC(=O)CSc4nc5ccccc5o4)c3)nnc2c2ccccc12,13.8*,17.7,-7.3%,88.5%,-0.6%,12.9%
CCCCN(C)c1nc(-c2ccco2)c2c(c1C#N)CC(C)(C)OC2,-3.7,15.4,-6.1%,15.1%,?,19.9%
COc1cc(OC)c(C(=O)Oc2ccc3c(c2)OCO3)cc1OC,7.9,-9.9,3.0%,63.4%,-8.7%,13.0%
COc1ccc(/C=C2\SC(=O)N(CC(=O)NNC(=O)c3ccccc3O)C2=O)cc1,0.6,3.8,7.2%,11.2µM*,-5.1%,12.2%
CC(C)C(=O)Nc1ccc(NC(=O)c2ccccc2Cl)nc1,38.1*,71.3*,-1.8%,-19.3%,-1.4%,16.2%
O=C(Nc1sc2c(c1C(=O)O)CCCC2)c1cccc(Cl)c1,50.5*,98.0*,-8.3%,-33.8%,0.8%,-7.0%
O=C(NCc1cccnc1)C1COc2ccccc2O1 (stereo not given),-2.4,-7.6,5.5%,29.5%,-11.8%,-7.3%
CS(=O)(=O)c1ccc2nc(NC(=O)c3cc([N+](=O)[O-])cc([N+](=O)[O-])c3)sc2c1,-3.3,.,-4.7%,-27.7%,-20.1%,-0.4%
